In PubChem BioAssay AID588352 (The Scripps Research Institute Molecular Screening Center, 2011):
Among all 360,000 compounds or so, about 620 (0.17%) were called active. Only a selection was taken, and actives are over-represented in it overall. A number with no mark means an inactive call.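 The calls were made as follows: active = inhibition above a per-campaign cutoff, the mean of all compounds plus 3 SD (cut at about 60% in these data); inactive = the rest.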

Target: Nuclear receptor coactivator 3 (Homo sapiens) (UniProt Q9Y6Q9)
Test: NCOA3 GAL4-fusion reporter inhibition – cell-based, luminescence, primary screen (AID 588352);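 also: 0% = DMSO-treated cells and 100% = gossypol-treated cells at 36 µM; higher means less SRC3-driven luciferase light from the GAL4 reporter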
Conditions: HEK293 GAL4-SRC3 luciferase reporter, at 3.6 µM, stronger effect = higher value

Chain of Nuclear receptor coactivator 3 (Homo sapiens) (Q9Y6Q9 whole entry, looked up, the tested form may be a part): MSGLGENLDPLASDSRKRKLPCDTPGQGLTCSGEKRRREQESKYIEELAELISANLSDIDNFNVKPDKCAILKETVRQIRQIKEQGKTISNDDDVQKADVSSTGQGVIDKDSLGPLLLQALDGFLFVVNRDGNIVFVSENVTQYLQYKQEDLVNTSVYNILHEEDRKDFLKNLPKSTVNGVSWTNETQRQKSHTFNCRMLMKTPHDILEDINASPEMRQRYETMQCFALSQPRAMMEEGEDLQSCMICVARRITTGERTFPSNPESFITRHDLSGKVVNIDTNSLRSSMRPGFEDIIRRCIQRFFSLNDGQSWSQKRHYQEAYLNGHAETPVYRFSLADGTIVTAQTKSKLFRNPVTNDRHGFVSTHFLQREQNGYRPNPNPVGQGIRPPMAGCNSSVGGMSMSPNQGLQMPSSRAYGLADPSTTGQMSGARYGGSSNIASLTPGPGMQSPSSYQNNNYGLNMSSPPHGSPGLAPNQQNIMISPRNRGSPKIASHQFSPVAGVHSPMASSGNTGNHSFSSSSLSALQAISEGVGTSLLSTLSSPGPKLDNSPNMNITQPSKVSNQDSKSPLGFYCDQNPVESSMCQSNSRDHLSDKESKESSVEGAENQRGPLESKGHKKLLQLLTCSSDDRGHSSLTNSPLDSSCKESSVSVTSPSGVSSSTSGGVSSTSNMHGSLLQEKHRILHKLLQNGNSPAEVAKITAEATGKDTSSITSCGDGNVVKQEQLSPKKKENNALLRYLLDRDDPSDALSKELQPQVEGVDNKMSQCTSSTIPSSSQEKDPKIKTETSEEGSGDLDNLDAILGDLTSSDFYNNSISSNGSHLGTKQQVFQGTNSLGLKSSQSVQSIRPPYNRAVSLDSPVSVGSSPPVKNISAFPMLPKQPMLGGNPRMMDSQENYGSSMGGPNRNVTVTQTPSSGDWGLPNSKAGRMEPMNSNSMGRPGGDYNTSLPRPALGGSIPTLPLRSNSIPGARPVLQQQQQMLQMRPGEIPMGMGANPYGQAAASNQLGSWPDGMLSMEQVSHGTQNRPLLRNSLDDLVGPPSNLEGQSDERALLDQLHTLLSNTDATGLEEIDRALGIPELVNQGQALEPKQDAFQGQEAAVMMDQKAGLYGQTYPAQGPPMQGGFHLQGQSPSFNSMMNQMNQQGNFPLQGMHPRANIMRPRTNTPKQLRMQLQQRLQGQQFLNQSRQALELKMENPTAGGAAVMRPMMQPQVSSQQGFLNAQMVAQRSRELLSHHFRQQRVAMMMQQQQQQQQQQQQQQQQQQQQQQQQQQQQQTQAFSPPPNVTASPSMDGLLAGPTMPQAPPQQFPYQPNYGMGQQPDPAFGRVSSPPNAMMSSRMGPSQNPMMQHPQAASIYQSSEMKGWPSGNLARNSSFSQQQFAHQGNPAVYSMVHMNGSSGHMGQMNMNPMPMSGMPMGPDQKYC

| SMILES | inhibition |
| --- | --- |
| CCn1ncc(CNC(=O)C2(C)CC2(Br)Br)c1C (centres undefined) | -0.54% |
| Cc1cc(C)n(C(=O)c2ccc(C)c(S(=O)(=O)N3CCOCC3)c2)n1 | 12.7% |
| COc1cccc(OCc2cc(/C=N/NC(=O)c3nc(Cl)c(Cl)c(N)c3Cl)ccc2OC)c1 | -12.8% |
| CC1(C)CC(=O)C=C(c2ccc(Cl)c(C(F)(F)F)c2)C1 | -9.95% |
| Cc1cccc(-n2c(Cc3cc(=O)[nH]c(=O)[nH]3)nnc2SC(C)C)c1 | 1.68% |
| CCOC(=O)CN(C)S(=O)(=O)c1ccc(-c2cc(C(=O)OC)sc2C(F)(F)F)cc1 | 9.38% |
| Cc1ccc(C(=O)NNC(=O)OC(C)(C)C)c(Cl)c1 | -22.3% |
| Nc1cccc2c1C(=O)N(Cc1nnc(-c3ccccc3Br)o1)C2=O | 7.44% |
| COc1cc(NC(=S)N2CCCC(C)C2)cc(OC)c1OC (centres undefined) | 8.3% |
| O=C(CSc1nnc(-c2ccc([N+](=O)[O-])cc2)o1)Nc1ccccn1 | -82% |
| CCc1ccc(Oc2nc([N+](=O)[O-])nn2C)cc1 | 12.1% |
| CC(CO)N1CCS(=O)(=O)CC1 (centres undefined) | 19.6% |
| O=C(COc1ccc(S(=O)(=O)NCCc2ccccc2)cc1)N1CCCC1 | 15.7% |
| CCc1c(O)nc(SCC(=O)Nc2ccccc2)n(C(C)CC)c1=O (centres undefined) | -6.38% |
| CN(C)S(=O)(=O)c1ccc(Oc2ccc(S(=O)(=O)N(C)C)cc2)cc1 | 25.9% |
| O=C(NCCCCCCCCCNC(=O)C(F)(F)F)C(F)(F)F | -9.12% |
| CN(Cc1cccs1)C(=O)CN1C(=O)c2ccccc2S1(=O)=O | -22.1% |
| Cc1ccc(S(=O)(=O)NCC(=O)N(CC(=O)NC2CCCCC2)Cc2ccco2)cc1 | 12.3% |
| CC1(C)CC(N2CCN(C(c3ccccc3)c3ccccc3)CC2)=CC(=[N+]2CCCCC2)C1 | 80% (active) |
| CCCCNC(=O)C1CCCNC1=O (centres undefined) | 12.3% |
| CN(C(=O)Nc1ccc(Cl)cc1)n1cnc2ccccc2c1=O | -6.25% |
| COc1ccc(Nc2ncnc3ccc(Br)cc23)c(OC)c1 | 82% (active) |
| Cc1ccsc1C(=O)OCC(=O)NCCc1ccccc1 | -54.7% |
| COc1ccc(F)cc1C(=O)C1CCCN(C(=O)CCc2ccccn2)C1 (centres undefined) | 14.9% |
